In PubChem BioAssay AID1554 (Broad Institute, 2009):
Among all 300,000 compounds or so, about 520 (0.17%) were called active. The full list was thinned out, with actives kept by preference. A number with no mark means an inactive call. Rule as the data show it: active = inhibition above about 50%; inconclusive = no clear call, values can overlap the other calls; inactive = below that.

Assay: PubChem AID 1554
Conditions: BJeLR (HRASV12) viability, CellTiter-Glo ATP luminescence, 48 h; hits give high values; concentration not given here

| Structure (SMILES) | inhibition |
| --- | --- |
| COc1ccc(Nc2ncc(F)c(N3CCOCC3)n2)cc1 | -4.96% |
| O=C(c1ccc(OC2CCN(Cc3ccccn3)CC2)cc1)N1CCCCCC1 | -3.12% |
| COc1ccc2c(c1)CCNC2Cc1ccc(OC)c(O)c1 (stereo not drawn) | -7.5% |
| Cc1ccc(CSCCNC(=O)CN(c2ccc(F)cc2)S(C)(=O)=O)cc1 | -8.45% |
| COc1ccc(COC(=O)NC(C(=O)O)c2ccccc2)cc1 (stereo not drawn) | -0.701% |
| O=C(NCc1ccccc1Cl)c1ccc2c(=O)n(CC3CCCO3)c(=S)[nH]c2c1 (stereo not drawn) | 9.1% |
| Cc1cccc(-n2ncc(Cl)c(Cl)c2=O)c1 | 90.5% (active) |
| CCOC(=O)c1sc(NC(=O)CSc2nc(O)c(Cc3ccccc3)c(=O)[nH]2)nc1C | 5.77% |
| Cc1cc(C)n(-c2ccc(C(=O)O)cc2[N+](=O)[O-])n1 | 3.87% |
| COc1ccc(C2=NOC(Cn3nc(C(=O)NCc4ccc5c(c4)OCO5)cc3-c3ccccc3)C2)cc1 (stereo not drawn) | 8.13% |
| Cc1c(C(=O)N(Cc2ccccc2)Cc2cccnc2)cnn1-c1ccc(F)cc1 | -6% |
| Cc1[nH]c(C)c(S(=O)(=O)N2CCN(c3cccc(C(F)(F)F)c3)CC2)c1C(=O)N1CCCCC1 | 0.76% |
| CCOc1ccc2[nH]c3nc(SCC(=O)NC4CCCC4)nnc3c2c1 | 19.9% |
| COc1ccc(/C=C/C2=CC(C)(C)NC(=S)N2)c(OC)c1 | -7.98% |
| Oc1ccc2ccccc2c1N=Nc1nccs1 | 77.1% (active) |
| CC[C@]1(O)CC2CN(CCc3c([nH]c4ccccc34)[C@@](C(=O)OC)(c3cc4c(cc3OC)N(C=O)[C@H]3[C@@](O)(C(=O)OC)[C@H](OC(C)=O)[C@]5(CC)C=CCN6CC[C@]43[C@@H]65)C2)C1 (stereo partly drawn) | 34.8% |
| Brc1ccc2ncnc(NCc3cccnc3)c2c1 | 4.75% |
| COc1ccc(N2CCN(C(C)=C3C(=O)c4ccccc4C3=O)CC2)cc1 | 2.27% |
| CCOc1ccc(C(CC(=O)O)n2cnnn2)cc1OC (stereo not drawn) | -0.928% |
| O=C(Oc1ccc(-c2nc(-c3ccccn3)no2)cc1)c1ccccc1 | 61.8% (active) |
| CC1CN(C2CCN(C(=O)COc3ccccc3)CC2)CC(C)O1 (stereo not drawn) | -0.241% |
| CCCc1cc(=O)[nH]c(SCC(=O)c2cc(C)n(CCC)c2C)n1 | 0.606% |

| Structure (SMILES) | inhibition |
| --- | --- |
| NC(=O)C1CC(=O)N(c2ccc(OCC(=O)NCc3ccccc3)cc2)C1 (stereo not drawn) | -5.85% |
| Nc1ccc(-n2nncc2-c2ccco2)cc1 | 11.6% |
| CCOc1cc(C2C(C(=O)OC(C)C)=C(C)NC3=C2C(=O)CCC3)cc([N+](=O)[O-])c1O (stereo not drawn) | -2.99% |
| O=C1CC(N2CCN(C(c3ccccc3)c3ccccc3)CC2)C(=O)N1 (stereo not drawn) | -3.58% |
| COc1ccccc1CCC(=O)OCC(=O)N1CCN(S(=O)(=O)c2ccc(C)cc2C)CC1 | -5.89% |
| CCOC(=O)COc1ccc([N+](=O)[O-])cc1 | -3.89% |
| O=c1[nH]snc1-c1c(Cl)cccc1Cl | 1.3% |
| Cc1cccc(NC(=O)/C=C/c2ccc3c(c2)OCO3)n1 | -11.7% |
| CCN1C(=O)[C@@H]2[C@@H](c3ccc(-c4ccccc4)cc3)N3CCCC[C@@]3(C(=O)OC)[C@@H]2C1=O | 6.3% |
| CCN1C(=O)N[C@@H](c2ccccc2)C(C(=O)OC)=C1C | 2.76% |
| Cc1ccc(NC(=O)c2cnc(SCC(=O)NCC3CCCO3)n(C)c2=O)cc1 (stereo not drawn) | 1.95% |
| CCOc1ccc(C(C)=O)cc1CSc1nnc(-c2ccncc2)n1CCOC | -17.6% |
| CC1(C)O[C@H]2CC(=O)OCC23[C@H]2CC[C@@]4(C)[C@H](c5ccoc5)OC(=O)[C@H]5O[C@]54[C@]2(C)C(=O)C[C@@H]13 (stereo partly drawn) | 4.22% |
| COc1cccc(NC(=O)c2ccccc2N(Cc2ccccc2)S(C)(=O)=O)c1 | 3.05% |
| CC1(C)Oc2ccc3ccc(=O)oc3c2/C(=N/O)C1=O | 0.973% |
| CCCC(C(=O)NC1CCCC1)N(C(=O)Cn1nnc(-c2ccc(C)o2)n1)c1cccc(O)c1 (stereo not drawn) | -0.539% |
| COc1ccc(C(CCN(Cc2ccc(OC)c(OC)c2)C(=O)CCl)c2ccccc2)cc1 (stereo not drawn) | 85.3% (active) |
| O=C(Nc1ccc(Cl)cc1)/C(=C1\CCCN1)[N+](=O)[O-] | -2.59% |
| Cc1cc(Oc2ccc(Cl)cc2)nc(SCC(=O)c2ccccc2)n1 | -7.21% |
| CC(=O)c1ccc(Oc2cc(C)nc(-n3nc(C)cc3C)n2)cc1 | 50.8% (active) |
| CC[C@H]1CC2CN3CCc4c([nH]c5ccccc45)C(C(=O)OC)(C2)C13 (stereo partly drawn) | 2.65% |
| COc1cc(OC)cc(C(=O)N[C@H](C(=O)OCC(=O)NC(C)c2ccccc2)C(C)C)c1 (stereo partly drawn) | -3.17% |

| Structure (SMILES) | inhibition |
| --- | --- |
| CCCCOc1ccc(C(=O)NN2CCN(C)CC2)cc1 | 1.04% |
| Cc1ccc(CN2CCNC(=O)C2CC(=O)NCc2csc(C(C)C)n2)cc1 (stereo not drawn) | -3.33% |
| CC(C)(C)OC(=O)NC(Cc1ccccc1)C(=O)NC(CSC1CCCCO1)C(=O)NN (stereo not drawn) | 10.4% |
| COc1ccc(NC(=O)CN(C)C(=O)c2ccc(NC3CC3)c([N+](=O)[O-])c2)cc1 | -1.94% |
| Cn1c(Cc2cccs2)nnc1SCC(=O)Nc1ccccc1 | -23.8% |
| CCOC(=O)c1cccc(NC(=O)CCn2nnc3ccccc32)c1 | 5.93% |
| CCCc1cc(=O)[nH]c(SCC(=O)OCc2ccccc2)n1 | -0.726% |
| COc1cc(/C=C(\C#N)c2nc3ccccc3[nH]2)ccc1O | -5.76% |
| Cc1ccc(-c2nn(-c3ccccc3)cc2CN(Cc2ccccc2)C(=O)CCC(=O)O)o1 | -0.0578% |
| O=S(=O)(Cc1noc(-c2ccc(OC(F)(F)F)cc2)n1)c1ccc(F)cc1 | -11.6% |
| C=CCn1c(SCC(=O)c2ccc(Br)cc2)nnc1C(C)NC(=O)Cc1ccc(OC)cc1 (stereo not drawn) | 2.52% |
| CSc1nc(C)nc(C2CC2)c1C#N | -2.16% |
| O=C(Nc1ccc(C(=O)O)cc1)/C(=C\c1ccccc1)NC(=O)c1ccc(Br)cc1 | -0.97% |
| CC1(C)CC(N2CCN(C(c3ccccc3)c3ccccc3)CC2)=CC(=[N+]2CCCCC2)C1 | 70.6% (active) |
| CCOc1ccc(OCCSc2nc3ccccc3n2CC(=O)O)cc1 | -3.19% |
| Cc1ccc(S(=O)(=O)N2CCCC2C(=O)OCc2nc3sc(C)c(C)c3c(=O)[nH]2)cc1 (stereo not drawn) | 2% |
| O=C(NNC(=O)c1ccccc1[N+](=O)[O-])Nc1ccccc1C(F)(F)F | 1.35% |
| O=C(c1cccc(F)c1)N1CCC(O)(c2cccnc2)CC1 | 1.27% |
| COc1cc(NS(=O)(=O)c2ccc(NC(=O)CN3C(=O)c4ccccc4C3=O)cc2)ncn1 | -1.96% |
| COc1cc(CN2CCN(Cc3ccc(C)cc3)CC2)c([N+](=O)[O-])cc1OC | 1.71% |
| Cc1ccc(NC(=O)/C(=C/c2ccc([N+](=O)[O-])cc2)NC(=O)c2ccccc2)cc1 | -1.53% |
| Cc1nnc(SC(C)C(=O)Nc2ccc(S(=O)(=O)NC3CCCCC3)cc2)s1 (stereo not drawn) | -6.12% |

| Structure (SMILES) | inhibition |
| --- | --- |
| CC(=O)N1CCN(c2ccc(NCc3ccc(C(C)C)cc3)cc2)CC1 | -2.24% |
| COc1cc(-c2c(-c3ccc4c(c3)OCO4)noc2C)ccc1F | -5.31% |
| CC[C@]1(O)C[C@@H]2CN(CCc3c([nH]c4ccccc34)[C@@](C(=O)OC)(c3cc4c(cc3OC)N(C)[C@H]3[C@@](O)(C(=O)OC)[C@H](OC(C)=O)[C@]5(CC)C=CCN6CC[C@]43[C@@H]65)C2)C1 | 69.1% (active) |
| COc1cccc(C(=O)Nc2ccc(N3CCCC3)cc2)c1 | 52.9% (active) |
| COc1ccc(C(=O)N[C@H](C(=O)NCc2ccccc2)C(C)C)cc1 | -8.87% |
| Cc1ccc(/C=C/C(=O)Nc2ccc([N+](=O)[O-])c(NC(=O)/C=C/c3ccc(C)o3)c2)o1 | -29.1% |
| Cc1ccc(-c2cc(C(F)(F)F)n3ncc(C(=O)N4CCCCC4c4cccnc4)c3n2)cc1 (stereo not drawn) | -3.16% |
| CSCCC(NC(=O)COc1ccccc1)C(=O)OCCOc1ccc(F)cc1 (stereo not drawn) | -6.51% |
| COc1ccc(C(C(O)C(=O)c2c[nH]c3ccccc23)N2CCN(c3ccccc3)CC2)cc1 (stereo not drawn) | 0.745% |
| O=C(CNC(=O)c1ccccc1)Oc1ccc([N+](=O)[O-])cc1 | -1.21% |
| N#Cc1c(-c2cccs2)nc(SCC(=O)c2ccc(Br)cc2)[nH]c1=O | -2.63% |
| NC(=O)CC[C@@H]1NC(=O)[C@H](CO)NC(=O)c2cc([N+](=O)[O-])cc(I)c2NCC[C@@H](C(N)=O)NC1=O | -1.96% |
| COc1ccccc1C1C2=C(COC2=O)Nc2cc3c(cc21)OCO3 (stereo not drawn) | 71.8% (active) |
| CCOC(=O)CNc1nc(Cl)nc(Nc2ccc(OC)cc2OC)n1 | -1.85% |
| CC(C)Cc1nnc(NC(=O)CN2C(=O)NC3(CCCCC3)C2=O)s1 | 4.35% |
| COc1ccc(NC(=O)C(C)N2c3cccc4cccc(c34)S2(=O)=O)c(OC)c1 (stereo not drawn) | -7.67% |
| COc1ccc(S(=O)(=O)N2CCOC2CNC(=O)C(=O)NCc2ccc(F)cc2)cc1 (stereo not drawn) | 6.34% |
| COc1ccc(S(=O)(=O)N2CCCCCC2)cc1C(=O)N(C)Cc1cccc(OC)c1OC | -3.35% |
| COc1cc(OC)cc(C(=O)N[C@H](C(=O)Nc2nc3ccccc3[nH]2)C(C)C)c1 | 50.8% (active) |
| O=C(CCC(=O)n1ncc2ccccc21)NCc1ccccc1Cl | 2.75% |
| Nc1nc(-c2sc3nc4c(cc3c2N)CCCC4)nc(N2CCOCC2)n1 | -1.17% |
| Brc1ccc2c(c1)[C@H]1OCC[C@H]1[C@@H](c1cccs1)N2 | 10.2% |
